Screens deposited in PubChem BioAssay by several laboratories.
Cav3 T inh = Cav3.2 calcium influx blockers – cell-based, Fluo-4 calcium fluorescence, FDSS, MLSMR library, primary screen; Cav3.2-expressing cells; stronger effect = lower value; B-score at 10 µM; actives 4% (n = 100,000);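 active means single-dose well whose peak fluorescence ratio is a statistical outlier from its plate by either plate-standardised score or position-corrected B-score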
Target sequence (O95180 whole entry, looked up): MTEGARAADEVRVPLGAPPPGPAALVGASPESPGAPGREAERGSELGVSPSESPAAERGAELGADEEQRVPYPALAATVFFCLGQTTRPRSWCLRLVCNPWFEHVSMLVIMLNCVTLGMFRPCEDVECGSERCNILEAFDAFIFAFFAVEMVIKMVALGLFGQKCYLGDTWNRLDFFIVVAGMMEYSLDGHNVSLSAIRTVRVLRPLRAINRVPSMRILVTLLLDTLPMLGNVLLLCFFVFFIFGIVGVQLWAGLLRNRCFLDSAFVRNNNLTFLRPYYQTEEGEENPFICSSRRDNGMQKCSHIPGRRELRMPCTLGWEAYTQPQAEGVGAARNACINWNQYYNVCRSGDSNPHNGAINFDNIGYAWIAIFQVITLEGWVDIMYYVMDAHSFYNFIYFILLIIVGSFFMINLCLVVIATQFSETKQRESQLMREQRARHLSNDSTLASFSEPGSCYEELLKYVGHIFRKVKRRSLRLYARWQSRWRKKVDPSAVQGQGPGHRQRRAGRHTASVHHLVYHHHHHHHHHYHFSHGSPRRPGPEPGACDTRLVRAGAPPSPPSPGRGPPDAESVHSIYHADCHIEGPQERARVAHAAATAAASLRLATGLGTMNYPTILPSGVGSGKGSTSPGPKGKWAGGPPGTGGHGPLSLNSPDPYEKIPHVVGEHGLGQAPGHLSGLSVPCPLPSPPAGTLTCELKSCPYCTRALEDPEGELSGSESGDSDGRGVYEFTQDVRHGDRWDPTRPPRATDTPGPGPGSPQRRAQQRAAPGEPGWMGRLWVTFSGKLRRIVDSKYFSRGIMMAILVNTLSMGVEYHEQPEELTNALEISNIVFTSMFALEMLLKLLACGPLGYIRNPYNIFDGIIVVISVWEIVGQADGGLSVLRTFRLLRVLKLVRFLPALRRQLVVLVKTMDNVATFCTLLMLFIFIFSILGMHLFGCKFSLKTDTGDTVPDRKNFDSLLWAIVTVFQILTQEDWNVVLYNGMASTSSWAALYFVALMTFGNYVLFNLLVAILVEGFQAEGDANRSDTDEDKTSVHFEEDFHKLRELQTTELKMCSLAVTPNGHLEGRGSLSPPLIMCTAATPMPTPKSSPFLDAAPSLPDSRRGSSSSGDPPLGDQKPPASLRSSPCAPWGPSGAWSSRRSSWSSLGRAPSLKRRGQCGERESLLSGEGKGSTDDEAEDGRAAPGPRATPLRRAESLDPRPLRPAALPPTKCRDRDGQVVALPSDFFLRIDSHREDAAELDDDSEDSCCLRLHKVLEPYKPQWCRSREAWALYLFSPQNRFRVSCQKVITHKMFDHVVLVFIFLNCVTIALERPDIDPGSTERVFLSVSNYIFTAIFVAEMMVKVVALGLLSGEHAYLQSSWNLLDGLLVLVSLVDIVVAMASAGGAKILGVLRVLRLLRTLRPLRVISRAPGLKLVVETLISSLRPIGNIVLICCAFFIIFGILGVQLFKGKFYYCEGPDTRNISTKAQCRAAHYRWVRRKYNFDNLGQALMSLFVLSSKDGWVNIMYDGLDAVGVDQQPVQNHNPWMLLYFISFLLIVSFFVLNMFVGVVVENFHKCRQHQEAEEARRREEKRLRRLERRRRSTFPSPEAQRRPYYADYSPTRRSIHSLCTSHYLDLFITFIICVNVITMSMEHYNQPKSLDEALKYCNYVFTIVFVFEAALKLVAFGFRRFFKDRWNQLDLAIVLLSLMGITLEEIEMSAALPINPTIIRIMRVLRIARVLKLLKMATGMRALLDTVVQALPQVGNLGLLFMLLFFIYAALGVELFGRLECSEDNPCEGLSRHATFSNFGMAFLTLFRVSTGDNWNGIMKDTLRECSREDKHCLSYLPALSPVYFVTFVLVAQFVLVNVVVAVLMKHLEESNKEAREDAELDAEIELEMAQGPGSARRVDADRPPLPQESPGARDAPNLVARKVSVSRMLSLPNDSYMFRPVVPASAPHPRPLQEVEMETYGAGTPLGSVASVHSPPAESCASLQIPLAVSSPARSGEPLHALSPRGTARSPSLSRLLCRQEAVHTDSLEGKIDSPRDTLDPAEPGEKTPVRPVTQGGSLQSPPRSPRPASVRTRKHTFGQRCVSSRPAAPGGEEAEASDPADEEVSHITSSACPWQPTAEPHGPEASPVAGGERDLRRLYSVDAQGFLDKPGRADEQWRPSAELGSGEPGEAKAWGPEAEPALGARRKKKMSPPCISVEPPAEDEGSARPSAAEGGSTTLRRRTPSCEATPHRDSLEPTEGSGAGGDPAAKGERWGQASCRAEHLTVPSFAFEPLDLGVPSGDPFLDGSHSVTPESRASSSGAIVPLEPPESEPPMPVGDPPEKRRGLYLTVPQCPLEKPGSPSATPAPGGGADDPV
CYP2C9 act = human CYP2C9 activators, primary screen, biochemical, luminescence | recombinant CYP2C9, luciferin-H conversion; stronger effect = higher value; factor 1 = untreated enzyme, 0 = blocked | actives 1.4% (n = 96,000) | Cytochrome P450 2C9 (Homo sapiens), P11712 | activation factor at 5 µM | AID 1024, 2008;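 active means activation factor of 2 or more for CYP2C9 at a 5 µM dose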;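 further: 0 = sulfaphenazole-blocked wells and 1 = vehicle-only wells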
CYP2C9 inh = blockers of cytochrome P450 2C9 activity – biochemical, luminescence, ADME assay, primary screen | CYP2C9 Supersomes, luciferin-H conversion | actives 20% (n = 96,000) | inhibition, % at 5 µM | P11712 | AID 777, 2007;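 active means blocking of liver enzyme CYP2C9 beyond about 50% at 5 µM, limit read from the data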
CYP2C19 inhib = blockers of cytochrome P450 2C19 activity – biochemical, luminescence, ADME assay, primary screen; P33261; CYP2C19 Supersomes, luciferin-H EGE luminescence, 30 min; inhibition, % at 5 µM; actives 21% (n = 96,000); AID 778, 2007;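 active means CYP2C19 inhibition above a set limit at 5 µM in the primary screen, cut at about 50% in these data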;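 further: plate controls were negative control wells for no effect and 2.5 mM tranylcypromine positive control for full effect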
CYP2C19 activ = human CYP2C19 activators, primary screen, biochemical, luminescence | recombinant CYP2C19, luciferin-H EGE luminescence; stronger effect = higher value; 0 = fully inhibited enzyme, 1 = untreated enzyme | activation factor at 5 µM | AID 1025, 2008 | Cytochrome P450 2C19 (Homo sapiens), P33261 | 96,000 tested, under 10 active;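 active means activation factor of at least 2 at 5 µM in the primary screen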;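 further: 0 = wells with 2.5 mM tranylcypromine and 1 = vehicle-only wells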
The depositor's hits bear a star; . = not tested or not shown. An excerpt weighted towards active compounds, which were near 27% of everything screened.

SMILES	Cav3 T inh	CYP2C9 act	CYP2C9 inh	CYP2C19 inhib	CYP2C19 activ
CC(C)Cc1ccc(C(C)C(=O)N2CCOCC2)cc1 (stereo not drawn)	-0.27	0.3	66.3*	21.4	0.8
Cc1c(C(=O)NCCn2ccc3ccccc32)cccc1[N+](=O)[O-]	-0.144	.	.	.	.
COc1ccc(CN(C#N)c2nc(SC)nc(N(C)C)n2)cc1	-1.47	1.4	-40.5	88.9*	0.1
CN(C)C(=O)CSc1nnc(CCNC(=O)OC(C)(C)C)o1	.	1.1	-6.4	10.9	0.9
CCCOc1cccc(NC(=O)c2c(-c3ccccc3)noc2C)c1	-4.85*	0.8	16.4	27.7	0.7
CCOc1ccc(C(=O)/C=C/c2ccc(SC)cc2)cc1	-0.401	0.7	28.5	61.7*	0.4
CCn1c2ccccc2c2nnc(SCC(=O)NCc3cccs3)nc21	0.983	0.6	36.0	95.9*	0
N#Cc1ccc(-c2ccc(F)cc2)nc1SCC(=O)Nc1sc2c(c1C#N)CCC2	0.0966	1	-2.6	-10.9	1.1
O=C(CC1NC(=O)NC1=O)Nc1ccccc1 (stereo not drawn)	-0.00579	0.3	68.5*	9.8	0.9
O=C(CSc1nccn1-c1ccccc1)c1ccc(Br)cc1	0.0504	0.8	17.4	60.8*	0.4
Cc1cc(C)cc(NC(=O)C/C(N)=N/O)c1	-3.15	1	0.8	-3.3	1
Fc1cccc(Nc2cc(-n3cccn3)ncn2)c1	-0.354	.	.	.	.
Cc1ccc(C)c2[nH]c(=O)c(CN(Cc3ccc4c(c3)OCO4)Cc3nnnn3Cc3ccco3)cc12	-0.303	0.2	75.4*	37.7	0.6
CCC(CC)C(=O)NCCc1cc2ccc(C)c(C)c2[nH]c1=O	.	0.9	13.2	-5.0	1.1
Cn1c(NCC(O)c2ccccc2)nc2c1c(=O)n(Cc1ccc(Cl)c(Cl)c1)c(=O)n2C (stereo not drawn)	-3.08	.	.	.	.
COc1ccc(OC)c(N(CC(=O)NCc2ccncc2)S(C)(=O)=O)c1	0.297	0.5	52.1*	78.3*	0.2
COc1ccc2[nH]c(=O)c(CN(Cc3cccs3)Cc3nnnn3Cc3ccccc3)cc2c1	0.068	0.9	13.4	5.0	0.9
CCN(CC)c1ccc(NC(=O)Cn2cc3c(n2)CCC(C)C3)c(C)c1 (stereo not drawn)	-2.74	1	-4.9	10.2	0.9
Cn1cccc1C(=O)NC(=O)CSc1nnc(C2CC2)n1-c1ccccc1	-0.0613	0.9	7.4	55.2*	0.4
COc1ccc(-c2csc(Cc3nnc(N4CCOCC4)n3-c3ccccc3)n2)cc1	0.897	0.9	12.2	-17.6	1.2
COc1ccc(-c2nnc(SCC(=O)N3CCOCC3)o2)cc1OC	0.36	0.7	29.9	34.7	0.7
CC(=O)c1ccc(OC(C)C)c(CN2CCCCC2)c1	1.01	1.1	-8.6	-11.4	1.1
Cc1ccc(-c2noc(CCC(=O)N3CCCC3)n2)cc1	-0.409	0.5	52.3*	52.2*	0.5
CCOc1cc(S(=O)(=O)N(CC)CC)ccc1Br	-2.06	1.3	-28.2	94.9*	0.1
COc1ccc(CN(Cc2cc3cc(C)ccc3[nH]c2=O)C(=O)N(C)C)cc1	-0.62	0.8	23.5	21.9	0.8
SMILES	Cav3 T inh	CYP2C9 act	CYP2C9 inh	CYP2C19 inhib	CYP2C19 activ
CCOC(=O)C1=C(CSc2nc3c(cc2C#N)CCC3)OC(N)=C(C#N)C1c1ccccc1 (stereo not drawn)	-5.12*	.	.	.	.
CCCCn1c(=NC(=O)c2cccnc2)c(C#N)cc2c(=O)n3cccc(C)c3nc21	.	1	-2.0	0.8	1
CCn1c(COc2ccc(C(C)C)cc2)nnc1SCC(=O)Nc1nccs1	-0.894	0.7	28.1	18.9	0.8
O=c1c2cn[nH]c2nc(SCc2ccc3c(c2)OCCO3)n1-c1ccccc1	-3.42	0.1	88.0*	90.5*	0.1
c1ccc(Nc2nc3ccccc3o2)cc1	1.15	0.8	17.3	44.9	0.6
O=C1[C@@H]2C(c3ccccc3Cl)=NO[C@@H]2C(=O)N1Cc1ccccc1	-0.782	0.3	72.9*	98.9*	0
Cc1occc1-c1nnc(SCC(=O)NCCc2ccccc2)n1Cc1ccccc1	-4.96*	0.5	54.6*	32.1	0.7
Cc1cc(NC(=O)CSc2nnc(-c3ccco3)n2Cc2ccccc2)no1	1.72	.	.	.	.
C=CCc1ccc(OCCOc2cccc3ccc(C)nc23)c(OC)c1	-2.09	2.1*	-107.4	36.1	0.6
c1ccc(CCn2c(SCc3ccccc3)nnc2-c2ccncc2)cc1	-0.162	.	.	.	.
CCOc1ccc(-c2cc3nc(C4CCN(C(=O)OC(C)(C)C)CC4)c(C(=O)O)cn3n2)cc1	-0.766	0.2	80.7*	-7.2	1.1
COc1ccc(C(=O)OC(C(=O)c2ccccc2)c2ccccc2)cc1 (stereo not drawn)	-3.65	0.2	78.1*	57.9*	0.4
CCC(=O)N1Cc2ccccc2-c2ccccc2C1=O	-3.07	0.9	7.6	27.1	0.7
COc1cc(NC(=O)CC2NCCNC2=O)cc(OC)c1 (stereo not drawn)	-3.66	1	-1.6	-11.3	1.1
CCCN(Cc1ccccc1)S(=O)(=O)c1ccc(N2C(=O)CCC2=O)cc1	-0.624	0.6	42.1	24.1	0.8
CCN(Cc1ccccc1)C(c1cc2ccc(C)cc2[nH]c1=O)c1nnnn1CCOC (stereo not drawn)	-3.18	0.4	55.2*	7.0	0.9
CCc1ccc(C(=O)COC(=O)C(Cc2ccccc2)NC(=O)c2ccc(Cl)cc2)cc1 (stereo not drawn)	-4.79*	0.8	23.1	4.3	1
Clc1cccc(CNc2nnnn2-c2ccccc2)c1	.	0.8	23.0	11.8	0.9
Cc1c(C(=O)N2CCN(c3ccccc3F)CC2)sc2ncn(CC(=O)N3CCOCC3)c(=O)c12	.	0.9	10.6	2.6	1
Cc1ccc(S(=O)(=O)N2CC3CCC2C3)cc1 (stereo not drawn)	0.0328	1.4	-36.5	64.6*	0.4
O=C(CCSCc1ccccc1Cl)N1CCN(c2cccc(Cl)c2)CC1	-4.18	0.4	62.8*	14.4	0.9
COc1ccc(C2NC(=O)c3ccccc3O2)cc1OC (stereo not drawn)	0.425	.	.	.	.
O=C(CSc1nc2ccccc2s1)N1CCCCC1	0.332	0.8	21.0	83.5*	0.2
Cc1ccc(NC(=O)CSCC(=O)Nc2ccc(N3CCOCC3)c(Cl)c2)cc1	-2.02	0.5	46.2	24.7	0.8
O=C1CCCC2=C1C(c1c(Cl)nc3sccn13)C1=C(CCCC1=O)N2	.	0.7	34.9	26.9	0.7
O=C(Cc1coc(-c2ccc(F)cc2)n1)Nc1ccccc1	-0.592	0.4	60.8*	85.8*	0.1
NS(=O)(=O)c1ccc(Nc2nc(-c3ccc(O)cc3)cs2)cc1	0.00916	0.1	86.5*	36.2	0.6
Cc1csc(SCC(=O)Nc2cccc(S(=O)(=O)N3CCCC3)c2)n1	0.00321	0.2	78.2*	81.1*	0.2
CC1CCc2sc3ncn4nc(C(=O)NCc5ccco5)nc4c3c2C1 (stereo not drawn)	.	0.9	12.5	-1.6	1
